“And” between values parts separate entries of the source, which are not always exact repeats. Identical values can stand only once. Counter-ions that a name gives are not always drawn.
Columns and labels:
Assay in all cases: cell viability relative to vehicle control; higher = less cytotoxic
Settings in all cases: 10 µM
[1] = test system: K562
Outline: (§1)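 CRISPR-edited mutant clones and isogenic wild-type clones from four leukaemia lines were screened against Selleck bioactive, kinase and epigenetic probe libraries, with identity-inconsistent compounds excluded. Each compound was acoustically dispensed at a single 10 µM dose into 384-well plates holding 2000 cells in 50 µL medium per well. After 48 h the supernatant was removed and CellTiter-Glo luminescence was read. Viability was expressed as percent of the on-plate vehicle control and analysed in Genedata Screener.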

[2] = test system: MARIMO
Outline: as §1

[3] = test system: MOLM14
Outline: as §1

[4] = test system: OCI-AML2
Outline: as §1

Structure (SMILES) | cell viability ([1]; SRSF2 genotype: SRSF2 P95H/wt) | cell viability ([1]; SRSF2 genotype: SRSF2 wt/wt) [%] | cell viability ([2]; SRSF2 genotype: SRSF2 P95H/wt) [%] | cell viability ([2]; SRSF2 genotype: SRSF2 wt/wt) [%] | cell viability ([3]; SRSF2 genotype: SRSF2 P95H/wt) [%] | cell viability ([3]; SRSF2 genotype: SRSF2 wt/wt) [%] | cell viability ([4]; SRSF2 genotype: P95H/wt) [%] | cell viability ([4]; SRSF2 genotype: wt/wt) [%]
COc1cc(O)c(CC=C(C)C)c2c1C(=O)CC(c1ccc(O)cc1)O2 (stereo unspecified) [Isoxanthohumol] | 83.1% and 81.6% | 78.3 | 94.3 | 82.2 | 94.7 | 97.7 | 93.7 | 93
Cc1cc(/N=N/c2ccc(S(=O)(=O)Nc3ccccn3)cc2)c(N)cc1O | 76.8% and 80.2% | 79.7 | 56.9 | 53.3 | 36.3 | 34.8 | 26.2 | 48.7
C[C@H]1[C@@H](O)O[C@@H]2O[C@@]3(C)CC[C@H]4[C@H](C)CC[C@@H]1[C@@]24OO3 [Dihydroartemisinin (DHA)] | 37.7% and 30.4% | 28.8 | 25 | 29.9 | 22.1 | 9.71 | 0.58 | 7.67
CCCCOC(=O)c1ccccc1Nc1cccc(C(F)(F)F)c1 [Ufenamate] | 101% and 100% | 99.2 | 93 | 102 | 103 | 109 | 110 | 110
C/C=C(/C)C(=O)O[C@H]1Cc2cc3ccc(=O)oc3cc2OC1(C)C [Decursinol angelate] | 83.2% and 91.7% | 81.8 | 75 | 82.4 | 83.1 | 89.4 | 71.1 | 77.8
CC(C)C(NC(=O)c1ccc2ccccc2n1)C(=O)NC(CC(=O)O)C(=O)COc1c(F)cccc1F (stereo unspecified) | 104% and 106% | 97.3 | 100 | 110 | 104 | 99.8 | 100 | 101
CCCCC(F)(F)[C@@]1(O)CC[C@H]2[C@@H](CC(=O)[C@@H]2CCCCCCC(=O)O)O1 [Lubiprostone] | 101% and 100% | 104 | 93.9 | 98 | 84.5 | 98.8 | 83.6 | 88
COc1ccc2cc1Oc1ccc(cc1)C[C@H]1c3c(cc4c(c3Oc3cc5c(cc3OC)CCN(C)[C@@H]5C2)OCO4)CCN1C [Cepharanthine] | 5.44% and 5.78% | 3.74 | 57.9 | 50.3 | 25.4 | 26.7 | 0.56 | 8.53
Cc1cc(Nc2ncc(Cl)c(Nc3ccccc3S(=O)(=O)C(C)C)n2)c(OC(C)C)cc1C1CCNCC1 [Ceritinib (LDK378)] | 0.29% and 0.22% | 0.14 | 0.2 | 0.23 | 0.06 | 0.11 | -0.03 | 0.01
COc1cc(O)c(C(=O)c2ccccc2)cc1S(=O)(=O)O [Sulisobenzone] | 99.1% and 89.9% | 94.3 | 95.4 | 104 | 97.8 | 101 | 88.7 | 104
CC1(C)C2CCC1(C)C(O)C2 (single isomer, unassigned; (+)) [(+)-Borneol] | 96.5% and 99.3% | 105 | 100 | 106 | 101 | 103 | 101 | 98
C[C@H](NC(=O)CCC(F)(F)F)C(=O)N[C@@H]1C(=O)N(CCO)c2ncccc2-c2ccccc21 | 103% and 104% | 95.9 | 97.4 | 108 | 109 | 103 | 89.4 | 99.8
O=C(NO)c1cnc(NC2(c3ccccc3)CC2)nc1 | 8.09% and 28.4% | 35.4 | 3.94 | 3.14 | 4.83 | 1.94 | 0.88 | 2.07
O=NN(CCCl)C(=O)NC1CCCCC1 [Lomustine (CeeNU)] | 95% and 113% | 111 | 100 | 99.9 | 84 | 97.9 | 97.2 | 105
C[C@@H](Oc1ccc2[nH]nc(/C=C/c3cnn(CCO)c3)c2c1)c1c(Cl)cncc1Cl | 36.1% and 35.5% | 30.1 | 6.39 | 5.47 | 0.8 | 0.16 | 0.48 | 4.14
CC1CCC2(OC1)OC1CC3C4CCC5CC(OC6OC(CO)C(O)C(O)C6OC6OC(CO)C(O)C(O)C6O)CCC5(C)C4CCC3(C)C1C2C (stereo unspecified) [Timosaponin A3] | 7.72% and 10% | 28.3 | 3.39 | 3.93 | 1.66 | 0.73 | 0.43 | 0.73
CCNC(=O)c1noc(-c2cc(C(C)C)c(O)cc2O)c1-c1ccc(CN2CCOCC2)cc1 [Luminespib (AUY-922, NVP-AUY922)] | 16.9% and 29.2% | 25.6 | 32.3 | 26 | 1.2 | 1.31 | 12.3 | 20.7
NC(=O)c1nc(F)cnc1O [Favipiravir (T-705)] | 98.6% and 95.8% | 95.8 | 91.7 | 92.5 | 89.8 | 94.8 | 100 | 93.2
OC[C@H]1O[C@H](O[C@H]2[C@H](O)[C@@H](O)C(O)O[C@@H]2CO)[C@H](O)[C@@H](O)[C@@H]1O (mixture of isomers) [Maltose] | 96.1% and 91.6% | 99.6 | 102 | 102 | 98.9 | 98.9 | 96.6 | 104
CC(C)N(CCC(=O)c1ccc2ccccc2c1)Cc1ccccc1 | 12.2% and 12.8% | 13.9 | 0.57 | 0.67 | 0.58 | 0.45 | 0.38 | 0.4
CCNC(=O)Nc1ccc(-c2nc(N3CCOC[C@@H]3C)c3c(n2)C(C)(C)S(=O)(=O)C3)cc1 | 40% and 38.6% | 34.4 | 56.9 | 51 | 33.5 | 26.9 | 29.6 | 32

Structure (SMILES) | cell viability ([1]; SRSF2 genotype: SRSF2 P95H/wt) | cell viability ([1]; SRSF2 genotype: SRSF2 wt/wt) [%] | cell viability ([2]; SRSF2 genotype: SRSF2 P95H/wt) [%] | cell viability ([2]; SRSF2 genotype: SRSF2 wt/wt) [%] | cell viability ([3]; SRSF2 genotype: SRSF2 P95H/wt) [%] | cell viability ([3]; SRSF2 genotype: SRSF2 wt/wt) [%] | cell viability ([4]; SRSF2 genotype: P95H/wt) [%] | cell viability ([4]; SRSF2 genotype: wt/wt) [%]
CC(C)NCC(O)c1ccc(O)c(O)c1 (stereo unspecified) [Isoprenaline hydrochloride] | 92.4% and 104% | 96.9 | 98.4 | 100 | 89.7 | 96.5 | 104 | 101
COc1cc(OC)c(/C=C/S(=O)(=O)Cc2ccc(OC)c(NCC(=O)O)c2)c(OC)c1 | 16.5% and 39% | 35.6 | 5.99 | 9.46 | 0.51 | 0.74 | 1.32 | 2.98
O=C(COc1cccc2c(=O)[nH]ccc12)c1ccccc1 | 89.7% and 93.9% | 98.9 | 94.6 | 88.4 | 102 | 98.5 | 88 | 84.1
C[C@@H]1CC[C@@]2(NC1)O[C@H]1C[C@H]3[C@@H]4CC=C5C[C@@H](O[C@@H]6O[C@H](CO)[C@@H](O[C@@H]7O[C@@H](C)[C@H](O)[C@@H](O)[C@H]7O)[C@H](O)[C@H]6O[C@@H]6O[C@@H](C)[C@H](O)[C@@H](O)[C@H]6O)CC[C@]5(C)[C@H]4CC[C@]3(C)[C@H]1[C@@H]2C [Solamargine] | 85.3% and 85.5% | 81.8 | 51.5 | 89.6 | 81.6 | 81.6 | 91 | 87.2
Cc1cc(C)c(CNC(=O)c2cc(-c3ccc(N4CCN(C)CC4)nc3)cc3c2c(C)cn3C(C)C)c(=O)[nH]1 | 83.8% and 78.9% | 86 | 90.1 | 94.2 | 80.4 | 83.3 | 70.6 | 82.2
COc1cc(Br)c(Nc2nc(-c3c(C)nc4ncccn34)cs2)c(Br)c1 | 20.6% and 23.8% | 24 | 14.7 | 19.2 | 16 | 10.7 | 2.76 | 8.07
CC1C(=O)OC2C(O)C34C5CC(C(C)(C)C)C36C(OC(=O)C6O)OC4(C(=O)O5)C12O (stereo unspecified) [Ginkgolide B] | 110% | 114 | 111 | 109 | 107 | 109 | 113 | 105
C/C=C(/C)C(=O)O[C@H]1[C@@H](OC(=O)CC(C)C)c2c(ccc3ccc(=O)oc23)OC1(C)C [Praeruptorin E] | 65.9% and 77.1% | 79 | 57.4 | 53.9 | 69.4 | 76.3 | 25.6 | 52.9
Oc1ncnc2[nH]ncc12 [Allopurinol (Zyloprim)] | 99% and 99.5% | 104 | 97.1 | 98.3 | 99.3 | 96 | 101 | 104
Cc1ccc(C(=O)N(CCCN)[C@@H](c2oc3cc(Cl)ccc3c(=O)c2Cc2ccccc2)C(C)C)cc1 | 0.65% and 0.76% | 0.52 | 0.39 | 0.45 | 0.45 | 0.45 | 0.35 | 0.4
O=c1ccc2ccc(OCCCCN3CCN(c4cccc5sccc45)CC3)cc2[nH]1 [Brexpiprazole] | 37.4% and 28.9% | 60.1 | 43.1 | 39.2 | 33 | 23.4 | 15.4 | 21.6
N[C@@H](Cc1cc(I)c(Oc2cc(I)c(O)c(I)c2)c(I)c1)C(=O)O [Levothyroxine sodium] | 89.6% and 92.8% | 106 | 102 | 104 | 92.9 | 101 | 100 | 94.3
O=c1cc(-c2ccc(O)cc2)oc2c([C@@H]3O[C@H](CO)[C@@H](O)[C@H](O)[C@H]3O)c(O)cc(O)c12 [Vitexin] | 109% and 103% | 101 | 108 | 107 | 101 | 105 | 103 | 107
Cn1ncc(Cl)c1-c1cc(C(=O)N[C@H](CN)Cc2ccc(F)c(F)c2)oc1Cl | 73.1% and 71.1% | 79.8 | 64.1 | 59.3 | 31.9 | 31.4 | 51.1 | 50.4
C=CCC(=NOS(=O)(=O)O)S[C@@H]1O[C@H](CO)[C@@H](O)[C@H](O)[C@H]1O (stereo in doubt) [Sinigrin] | 96.4% and 104% | 99.7 | 93.4 | 96.4 | 94.1 | 97.8 | 101 | 101
O=C(CSc1nc2c(c(=O)n1-c1ccccc1)SCC2)Nc1ccc(-c2ccccc2)cn1 | 88.8% and 93.3% | 92.7 | 100 | 98.2 | 100 | 96.8 | 93.1 | 103
CC(C)c1ccc(C=O)cc1 [4-Isopropylbenzaldehyde] | 94.1% and 90.8% | 92.4 | 94.5 | 99.9 | 86.2 | 94.9 | 89.9 | 93.4
O=C(O)CCCc1c[nH]c2ccccc12 [3-Indolebutyric acid (IBA)] | 108% and 96.9% | 96.9 | 100 | 107 | 93.2 | 101 | 97.2 | 106
Nc1nc(-c2nn(Cc3ccccc3F)c3ncccc23)ncc1C1CC1 | 110% and 114% | 95.3 | 103 | 101 | 104 | 104 | 83.9 | 86.4
Cc1cc2c(s1)Nc1ccccc1N=C2N1CCN(C)CC1 [Olanzapine (Zyprexa)] | 95.8% and 89.5% | 90.7 | 92.5 | 102 | 93.8 | 95.8 | 81.7 | 92.2
CC(C(=O)O)c1ccc(-c2ccccc2)c(F)c1 (stereo unspecified) [Flurbiprofen] | 107% and 105% | 103 | 106 | 99 | 104 | 105 | 108 | 102
